Screening data (PubChem BioAssay)
KCNQ2 block – inhibitors of rat KCNQ2 potassium channel; O88943; CHO-K1 KCNQ2, FluxOR thallium flux, 20 min; hits give low values; B-score at 10 µM; actives 1.1% (n = 310,000);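 active = fluorescence ratio B-score at most minus 3 library SDs, with starting brightness B-score within 2 library SDs, cut at about -5.5 in these data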
KCNQ2 enhance – potentiators of rat KCNQ2 potassium channel. O88943. CHO-K1 KCNQ2, FluxOR thallium flux fluorescence; hits give high values. B-score at 10 µM. actives 0.54% (n = 310,000). AID 2239;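 active = fluorescence ratio B-score at least 3 SD of library B-scores, with initial fluorescence B-score within 3 of them, cut at about 5.3 in these data; same plate scores as AID 2156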;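 also: B-score of peak minus minimum over baseline fluorescence ratio after K+ and Tl+ stimulus; positive B-score means potentiation of KCNQ2 with more thallium influx and brighter signal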
Kir21 conf inh – confirmation of mouse Kir2.1 potassium channel inhibitors; Tl flux remaining, % of negative control (hits give low values), % at 10 µM; shares compounds with KCNQ2 enhance; Kir2.1-expressing cells, FluxOR thallium flux fluorescence; hits give low values; actives 41% (n = 2,300);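 active = Primary-screen hit whose thallium flux fell at least 3 control SD below untreated wells in both duplicates, with normal baseline fluorescence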;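 also: 0% = blank wells without stimulus and 100% = stimulated no-compound controls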
Target sequence (P35561 whole entry, looked up): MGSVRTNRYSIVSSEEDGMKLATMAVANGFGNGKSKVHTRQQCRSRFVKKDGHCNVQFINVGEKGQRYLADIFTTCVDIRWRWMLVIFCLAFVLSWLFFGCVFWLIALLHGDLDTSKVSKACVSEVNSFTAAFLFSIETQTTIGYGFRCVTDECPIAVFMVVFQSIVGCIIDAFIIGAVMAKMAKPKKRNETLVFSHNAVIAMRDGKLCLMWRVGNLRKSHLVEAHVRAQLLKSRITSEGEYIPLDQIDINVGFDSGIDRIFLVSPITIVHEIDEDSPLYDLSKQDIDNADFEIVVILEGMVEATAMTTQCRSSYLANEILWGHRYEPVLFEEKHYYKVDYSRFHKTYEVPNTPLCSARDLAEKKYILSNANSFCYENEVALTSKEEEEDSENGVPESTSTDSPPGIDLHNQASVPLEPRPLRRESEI
HEK293 Tl flux – parental HEK293 activity in Kir2.1 inhibitor counter-screen; shares compounds with KCNQ2 enhance; parental HEK293 cells, FluxOR thallium flux fluorescence; 0% = unstimulated blank wells; FluxOR signal as % of negative control (100 = no effect), % at 10 µM; actives 19% (n = 2,300);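 active = dye signal at least 3 control SD above or below untreated wells in both duplicates, raw fluorescence within 3, either direction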;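 also: percent is based on the flux ratio of peak minus minimum fluorescence over baseline F0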
CHO-K1 ctr – counter-screen for KCNQ2 potentiators: effect in parental CHO-K1 cells | activity increase over 3SD of controls, % at 10 µM | AID 2282 | actives 43% (n = 1,200) | FluxOR thallium flux fluorescence; zero = vehicle mean+3SD, 100% = vehicle-minus-blank window | shares compounds with KCNQ2 enhance;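 active = signal rise of at least 3 SD above the untreated control mean, in both duplicate wells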;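 also: counter screen of KCNQ2 potentiator hits so any rise reflects channel-independent effects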
KCNQ1 pot spec – tests whether KCNQ2 potentiators also act on human KCNQ1. shares compounds with KCNQ2 enhance. CHO KCNQ1 stable, FluxOR thallium flux fluorescence; beyond 3SD, as % of vehicle-control signal. activation over 3SD threshold, % at 10 µM. actives 28% (n = 1,200). AID 2283;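 active = fluorescence ratio rise of at least 3 SD of vehicle wells above their mean, in both replicate wells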;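 also: 0% = vehicle mean plus 3 SD and 100% = vehicle minus unstimulated blank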
KCNQ2 pot conf – confirmation of rat KCNQ2 potassium channel potentiators. shares compounds with KCNQ2 enhance. actives 68% (n = 1,200). AID 2287. CHO-KCNQ2 cells, FluxOR thallium flux fluorescence. potentiation, less the hit threshold, % at 10 µM;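 active = fluorescence ratio rising 3 SD or more over the vehicle control mean in both replicates, plus primary screen hit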;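 also: peak minus minimum thallium fluorescence divided by baseline after K/Tl stimulus; 0% = vehicle mean plus 3 SD and 100% = vehicle minus unstimulated blank difference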
Kir21 spec – selectivity of KCNQ2 potentiators: effect on mouse Kir2.1; shares compounds with KCNQ2 enhance; HEK293 Kir2.1, FluxOR thallium flux fluorescence; activity over 3SD threshold, % at 10 µM; actives 2% (n = 1,200);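 active = fluorescence ratio rise of at least 3 SD above the vehicle-control mean, seen in both replicates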;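 also: 0% = vehicle mean plus 3 SD and 100% = vehicle minus no-stimulus blank window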
KCNQ2 W236L pot – rat KCNQ2 W236L mutant potentiation by KCNQ2 potentiators | actives 10% (n = 940) | current increase over 3SD of negative controls (%), hits give high values, % at 25 µM | shares compounds with KCNQ2 enhance | CHO KCNQ2-W236L, automated patch clamp current;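 active = current increase at least 3 SD of the untreated controls above them in both duplicate recordings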
* = called active by the depositor; i = inactive; / = no result shown. Compounds with a hit are over-represented: about 1.6% of the library has one in this group of screens.

SMILES	KCNQ2 block	KCNQ2 enhance	Kir21 conf inh	HEK293 Tl flux	others
CSCCC(NS(=O)(=O)c1cccs1)C(=O)NCc1ccccc1 (centres undefined)	i	3.2	/	/
CCN(CC)C(=O)CS(=O)(=O)CC(=O)Nc1cc(OCCOC)c(Cl)cc1Cl	i	/	/	/
O=C(CSc1ccc(Cl)cc1)N1N=CCC1c1ccccc1 (centres undefined)	i	/	66%*	i
CCN(c1ccccc1)S(=O)(=O)c1cccc(C(=O)NCc2ccncc2)c1	i	0.75	/	/
O=C1NC(c2ccccc2)=C(c2nc3ccccc3s2)C(c2ccccc2)N1 (centres undefined)	i	5.9*	i	i	CHO-K1 ctr=18*;KCNQ1 pot spec=-18;KCNQ2 pot conf=8.2*;Kir21 spec=-19;KCNQ2 W236L pot=i
CC(=O)N1CCOc2ccc(S(=O)(=O)N3CCC(C(=O)NCc4ccccc4)CC3)cc21	i	/	/	/
Cc1ccc(C(C)C)c(OCC(O)CN(C)Cc2ccccc2)c1 (centres undefined)	i	/	20%*	i
O=C(Cc1cccc(C(F)(F)F)c1)Nc1ccccc1	i	9*	i	i	CHO-K1 ctr=35*;KCNQ1 pot spec=59*;KCNQ2 pot conf=13*;Kir21 spec=-35;KCNQ2 W236L pot=i
COc1cc2[nH]c(C(=O)NCc3ccccc3)cc2c(OC)c1OC	i	/	i	i
S=C(NCc1ccccc1)Nc1ccc(Cl)cc1	i	2.1	/	/
O=C(CCc1ccc(S(=O)(=O)N2CCOCC2)cc1)N1CCN(Cc2ccc3c(c2)OCO3)CC1	i	1.1	/	/
C=CCc1cc(Cl)ccc1OCCOCCNC(C)CC (centres undefined)	i	0.16	i	i
CCN(CC(=O)Nc1ccccc1C(F)(F)F)C(=O)c1cc(-c2cccs2)nn1-c1ccccc1	i	/	/	/
COc1ccc(CCC(=O)Nc2cccc(S(=O)(=O)N(C)C)c2)cc1OC	i	0.28	/	/
Cn1c(=O)c2c(ncn2CC(COCc2ccccc2)OCc2ccccc2)n(C)c1=O (centres undefined)	i	0.89	/	/
COc1ccc(-c2oc3ccccc3c(=O)c2OC(C)=O)cc1	i	6.7*	i	310%*	CHO-K1 ctr=89*;KCNQ1 pot spec=-21;KCNQ2 pot conf=19*;Kir21 spec=-27;KCNQ2 W236L pot=i
Cc1nnc(SCC(=O)NC2CCCC2)n1C(C)C	i	/	/	/
O=C(c1sc2cccc(F)c2c1Cl)N1CCN(c2ncccn2)CC1	i	/	/	/
C=CCn1c(CCCNC(=O)C(C)(C)C)nc2ccccc21	i	1.2	/	/
O=C(COC(=O)C1CCC(=O)N1)Nc1ccc(Oc2ccccc2)cc1 (centres undefined)	i	7.6*	i	i	CHO-K1 ctr=2.8*;KCNQ1 pot spec=-28;KCNQ2 pot conf=-13;Kir21 spec=-31
CCOC(=O)C1(CCc2ccccc2)CCN(C(=O)C2CCOCC2)CC1	i	/	/	/
Cc1ccc(CNCC(O)(c2ccccc2)c2ccc(F)cc2)cc1 (centres undefined)	i	/	/	/
c1ccc(CCN=C2CCCc3c2[nH]c2ccccc32)cc1	i	/	20%*	70%*
Cc1ccc(S(=O)(=O)NCc2ccccc2C)cc1	i	/	/	/
COc1cccc(C(=O)Nc2ccc(NC(C)=O)cc2)c1	i	/	/	/
SMILES	KCNQ2 block	KCNQ2 enhance	Kir21 conf inh	HEK293 Tl flux	others
CCOCCCn1c(=O)c2ccccc2n2c(=S)[nH]nc12	i	0.58	/	/
COc1cccc(OC)c1OCCCOc1c(OC)cccc1OC	i	/	/	/
CC1CC2(CCCCC2)Nc2ccc3ccccc3c21 (centres undefined)	i	/	/	/
COc1cc(CNCc2ccccn2)ccc1OCc1ccc(Cl)cc1Cl	i	/	26%*	i
O=C(O)c1cccc2c1C(=O)c1cccc3snc-2c13	i	0.22	/	/
O=C1C2CC=CCC2C(=O)N1Cc1ccccc1Cl (centres undefined)	i	0.49	/	/
NC1=NS(=O)(=O)NC1c1ccc(Br)cc1 (centres undefined)	i	/	/	/
CCCc1cc(C(=O)NC2CCCN(Cc3ccccc3F)C2)no1 (centres undefined)	i	0.16	/	/
Cc1cccc(NC(=S)NCc2ccc(F)cc2)c1C	i	/	/	/
